Data published in PubChem BioAssay AID1159580 (chemical genetic matrix, 2015).
About 2,000 (36%) of roughly 5,500 compounds were called active. Roughly 18% stayed inconclusive and do not appear here. Rule as the data show it: active = normalized growth mostly below about 0.91 (no sharp cut-off); inconclusive = no clear call, values can overlap the other calls; inactive = mostly above about 0.92. The list shows a part of the results.

Assay: chemical genetic growth profiling, strain panel (AID 1159580);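 also: tested at 20 µM; growth read once vehicle control cultures reached saturation at 30 °C; 1 = growth at the plate median or of vehicle wells; lower values mean less growth of the strain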
Details: growth OD

Measured: normalized growth

O[N+]1=CC=CCC1=S.On1ccccc1=S.[Zn]
active: S. cerevisiae deletion strains, locus YJR043C, strain POL32, active compounds read low 0.0664 | S. cerevisiae deletion strains, locus YJR066W, strain TOR1, active compounds read low 0.00186 | S. cerevisiae deletion strains, locus YJR075W, strain HOC1, active compounds read low 0.0642 | S. cerevisiae deletion strains, locus YKL009W, strain mrt4, active compounds read low 0.071 | S. cerevisiae deletion strains, locus YKL068W, active compounds read low 0.0609 | S. cerevisiae deletion strains, locus YKL085W, strain MDH1 (second series), active compounds read low 0.0543 | S. cerevisiae deletion strains, locus YKL085W, strain MDH1, active compounds read low 0.0543 | S. cerevisiae deletion strains, locus YKL160W, strain elf1, active compounds read low 0.07 | S. cerevisiae deletion strains, locus YKR001C, strain vps1, active compounds read low 0.063 | S. cerevisiae deletion strains, locus YKR026C, strain gcn3, active compounds read low 0.0676 | S. cerevisiae deletion strains, locus YKR091W, strain srl3, active compounds read low 0.0611 | S. cerevisiae deletion strains, locus YLL001W, strain dnm1, active compounds read low 0.059 | S. cerevisiae deletion strains, locus YLL026W, active compounds read low 0.0586 | S. cerevisiae deletion strains, locus YLL041C, strain sdh2, active compounds read low 0.0589 | S. cerevisiae deletion strains, locus YLR027C, strain aat2, active compounds read low 0.0567 | S. cerevisiae deletion strains, locus YLR039C, strain RIC1, active compounds read low 0.101 | S. cerevisiae deletion strains, locus YLR058C, strain SHM2, active compounds read low 0.0528 | S. cerevisiae deletion strains, locus YLR102C, strain apc9, active compounds read low 0.0619 | S. cerevisiae deletion strains, locus YLR113W, strain HOG1, active compounds read low 0.14 | S. cerevisiae deletion strains, locus YLR221C, strain rsa3, active compounds read low 0.0633 | S. cerevisiae deletion strains, locus YLR258W, strain gsy2, active compounds read low 0.0677 | S. cerevisiae deletion strains, locus YLR262C, strain YPT6 (second series), active compounds read low 0.0872 | S. cerevisiae deletion strains, locus YLR262C, strain YPT6, active compounds read low 0.116 | S. cerevisiae deletion strains, locus YLR268W, strain sec22, active compounds read low 0.0675 | S. cerevisiae deletion strains, locus YLR320W, strain mms22, active compounds read low 0.0954 | S. cerevisiae deletion strains, locus YLR330W, strain CHS5, active compounds read low 0.0529 | S. cerevisiae deletion strains, locus YLR342W, strain FKS1 (second series), active compounds read low 0.0696 | S. cerevisiae deletion strains, locus YLR342W, strain FKS1, active compounds read low 0.0672 | S. cerevisiae deletion strains, locus YLR357W, strain rsc2, active compounds read low 0.128 | S. cerevisiae deletion strains, locus YLR370C, strain arc18, active compounds read low 0.0633 | S. cerevisiae deletion strains, locus YLR371W, strain rom2, active compounds read low 0.0617 | S. cerevisiae deletion strains, locus YLR384C, strain iki3, active compounds read low 0.0637 | S. cerevisiae deletion strains, locus YLR418C, strain cdc73, active compounds read low 0.0957 | S. cerevisiae deletion strains, locus YML016C, strain PPZ1, active compounds read low 0.0508 | S. cerevisiae deletion strains, locus YML032C, strain rad52, active compounds read low 0.0712 | S. cerevisiae deletion strains, locus YML120C, strain ndi1, active compounds read low 0.0615 | S. cerevisiae deletion strains, locus YML124C, strain tub3, active compounds read low 0.061 | S. cerevisiae deletion strains, locus YMR058W, strain fet3, active compounds read low 0.0596 | S. cerevisiae deletion strains, locus YMR078C, strain ctf18, active compounds read low 0.0748 | S. cerevisiae deletion strains, locus YMR125W, strain sto1, active compounds read low 0.0764 | S. cerevisiae deletion strains, locus YMR129W, active compounds read low 0.059 | S. cerevisiae deletion strains, locus YMR205C, strain PFK2, active compounds read low 0.0932 | S. cerevisiae deletion strains, locus YMR223W, strain ubp8, active compounds read low 0.0633 | S. cerevisiae deletion strains, locus YMR231W, strain pep5, active compounds read low 0.0701 | S. cerevisiae deletion strains, locus YMR263W, strain SAP30, active compounds read low 0.0599 | S. cerevisiae deletion strains, locus YMR307W, strain GAS1, active compounds read low 0.132 | S. cerevisiae deletion strains, locus YNL067W, strain RPL9B, active compounds read low 0.0487 | S. cerevisiae deletion strains, locus YNL071W, strain lat1, active compounds read low 0.0631 | S. cerevisiae deletion strains, locus YNL128W, strain TEP1, active compounds read low 0.0641 | S. cerevisiae deletion strains, locus YNL183C, strain NPR1, active compounds read low 0.00323 | S. cerevisiae deletion strains, locus YNL209W, strain ssb2, active compounds read low 0.0623 | S. cerevisiae deletion strains, locus YNL233W, strain BNI4, active compounds read low 0.0571 | S. cerevisiae deletion strains, locus YNL248C, strain rpa49, active compounds read low 0.0755 | S. cerevisiae deletion strains, locus YNL250W, strain rad50, active compounds read low 0.0654 | S. cerevisiae deletion strains, locus YNL271C, strain bni1, active compounds read low 0.074 | S. cerevisiae deletion strains, locus YNL298W, strain CLA4, active compounds read low 0.0625 | S. cerevisiae deletion strains, locus YNL307C, strain MCK1, active compounds read low 0.0674 | S. cerevisiae deletion strains, locus YNL322C, strain KRE1 (second series), active compounds read low 0.0696 | S. cerevisiae deletion strains, locus YNR049C, strain mso1, active compounds read low 0.0598 | S. cerevisiae deletion strains, locus YNR052C, strain pop2, active compounds read low 0.0619 | S. cerevisiae deletion strains, locus YOL147C, strain pex11, active compounds read low 0.0583 | S. cerevisiae deletion strains, locus YOR001W, strain rrp6, active compounds read low 0.0748 | S. cerevisiae deletion strains, locus YOR061W, strain CKA2, active compounds read low 0.049 | S. cerevisiae deletion strains, locus YOR069W, strain VPS5, active compounds read low 0.0493 | S. cerevisiae deletion strains, locus YOR070C, strain gyp1, active compounds read low 0.064 | S. cerevisiae deletion strains, locus YOR080W, strain dia2, active compounds read low 0.0707 | S. cerevisiae deletion strains, locus YOR083W, strain WHI5, active compounds read low 0.0734 | S. cerevisiae deletion strains, locus YOR106W, strain vam3, active compounds read low 0.0661 | S. cerevisiae deletion strains, locus YOR136W, strain idh2, active compounds read low 0.0716 | S. cerevisiae deletion strains, locus YOR144C, strain elg1, active compounds read low 0.0584 | S. cerevisiae deletion strains, locus YOR184W, strain ser1, active compounds read low 0.0698 | S. cerevisiae deletion strains, locus YOR231W, strain MKK1, active compounds read low 0.116 | S. cerevisiae deletion strains, locus YOR265W, strain rbl2, active compounds read low 0.064 | S. cerevisiae deletion strains, locus YOR270C, strain vph1, active compounds read low 0.0915 | S. cerevisiae deletion strains, locus YOR290C, strain snf2, active compounds read low 0.0656 | S. cerevisiae deletion strains, locus YOR316C, strain cot1, active compounds read low 0.0596 | S. cerevisiae deletion strains, locus YPL051W, strain arl3, active compounds read low 0.0708 | S. cerevisiae deletion strains, locus YPL055C, strain LGE1, active compounds read low 0.0796 | S. cerevisiae deletion strains, locus YPL078C, strain atp4, active compounds read low 0.07 | S. cerevisiae deletion strains, locus YPL106C, strain sse1, active compounds read low 0.109 | S. cerevisiae deletion strains, locus YPL240C, strain hsp82, active compounds read low 0.0591 | S. cerevisiae deletion strains, locus YPL256C, strain CLN2, active compounds read low 0.114 | S. cerevisiae deletion strains, locus YPR119W, strain clb2, active compounds read low 0.0639 | S. cerevisiae deletion strains, locus YPR141C, strain kar3, active compounds read low 0.0689 | S. cerevisiae deletion strains, locus YPR163C, strain tif3, active compounds read low 0.0727 | S. cerevisiae deletion strains, locus YPR167C, strain met16, active compounds read low 0.0637 | S. cerevisiae deletion strains, strain wtn01, active compounds read low 0.0638 | S. cerevisiae strains, strain wild type, active compounds read low 0.0514
